30 compounds from PubChem BioAssay (EPA / NIEHS) can be followed below.

SMILES strings stand for the structures. Active and inactive are the calls of the source. Rule for the calls: active = hit-call score of the fitted dose curve at least 0.9, where 1 is the maximum; inactive = score below 0.9.

Chain of Hypoxia-inducible factor 1-alpha (Homo sapiens) (Q16665 whole entry, looked up): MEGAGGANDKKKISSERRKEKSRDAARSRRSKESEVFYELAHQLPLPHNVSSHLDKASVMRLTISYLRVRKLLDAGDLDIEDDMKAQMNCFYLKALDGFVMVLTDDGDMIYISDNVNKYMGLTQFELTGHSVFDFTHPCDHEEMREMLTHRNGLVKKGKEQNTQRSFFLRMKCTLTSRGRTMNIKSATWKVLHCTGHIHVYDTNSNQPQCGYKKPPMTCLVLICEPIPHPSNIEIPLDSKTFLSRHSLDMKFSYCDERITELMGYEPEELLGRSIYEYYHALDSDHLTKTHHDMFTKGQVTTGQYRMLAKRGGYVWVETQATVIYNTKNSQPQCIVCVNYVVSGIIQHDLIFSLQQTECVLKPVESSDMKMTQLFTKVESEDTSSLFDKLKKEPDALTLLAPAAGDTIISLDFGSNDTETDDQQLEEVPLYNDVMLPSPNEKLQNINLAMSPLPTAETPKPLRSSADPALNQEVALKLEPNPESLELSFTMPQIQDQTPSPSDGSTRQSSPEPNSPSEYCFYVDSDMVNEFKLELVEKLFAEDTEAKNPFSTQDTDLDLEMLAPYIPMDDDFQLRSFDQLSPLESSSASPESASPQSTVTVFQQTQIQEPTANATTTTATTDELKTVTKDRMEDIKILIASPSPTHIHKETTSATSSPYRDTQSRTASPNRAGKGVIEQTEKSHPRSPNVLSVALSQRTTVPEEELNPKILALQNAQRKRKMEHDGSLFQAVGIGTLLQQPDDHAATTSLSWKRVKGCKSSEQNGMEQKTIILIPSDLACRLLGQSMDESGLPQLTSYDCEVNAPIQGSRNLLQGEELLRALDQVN

Read-out in the first experiment: Hypoxia-inducible factor 1-alpha (Homo sapiens) (UniProt Q16665)
Nature of the experiment: LTEA_HepaRG_HIF1A: Life Technologies and Expression Analysis (LTEA) Assay for Hypoxia-inducible factor 1 (HIF1A) Trancription factor using HepaRG (AID 2283503). To be noted: mRNA level, 48 h; actives raise or lower the signal. In outline:
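HIF1A transcript level read by qRT-PCR (ACTB, GAPDH, POLR2A normalization) after 48 h chemical exposure of HepaRG cultures. Eight half-log concentrations, top 100 uM, 0.5% DMSO vehicle, duplicates; bidirectional curve fit against DMSO baseline.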
For `COc1ccc2sc(C(=O)Nc3nnn[nH]3)c(OC(C)C)c2c1`, the concentration at half-maximal activity (AC50) – broadly, the midpoint of the concentration-response curve, whichever way the signal moves – was 72 µM (active).

As for `CN(C)c1ccc(Cc2ccc(N(C)C)cc2)cc1`, the outcome was inactive.

For `CCOCCOCCOCCO`, the compound was called inactive.

With `CC/C(=C\C(=N/O)C(N)=O)C(C)[N+](=O)[O-]` (configuration not stated), the call was inactive.

On to `CCOC(=O)COc1ccc2c(c1)CC(NCC(O)c1cccc(Cl)c1)CC2` (configuration not stated), for which the call was inactive.

With `CC(C)(O)c1coc(S(=O)(=O)NC(=O)Nc2c3c(cc4c2CCC4)CCC3)c1`, the call was inactive.

Regarding `CC1=CC(=O)CC(C)(C)C1`, the outcome was inactive.

With `CCCCCCc1ccc(O)cc1O`, the call was inactive.

Regarding `CC(C)CCO`, the compound was classed as inactive.

As for `CC[C@H](C)C(=O)O[C@H]1C[C@@H](C)C=C2C=C[C@H](C)[C@H](CC[C@@H]3C[C@@H](O)CC(=O)O3)[C@H]21`, the result was inactive.

As to `CC1(C)C(=O)N(Br)C(=O)N1Br`, the compound was classed as inactive.

Turning to `CCCN(C1CCN(C(=O)C2CCNCC2)CC1)[C@@H]1CCc2ccc(OC)cc2C1`, the AC50 is 88.2 µM (active).

`CCOc1cccc(-n2cc(C(=O)N3CCN(c4cc(C(=O)O)c5ccccc5c4)CC3)nc2-c2ccc(C)cc2)c1`: the AC50 is 75 µM (active).

Consider `Fc1ccccc1[C@@H](F)COC1CCC(Nc2ncnc3[nH]ncc23)CC1` (some centres not stated), for which the AC50 was 33.1 µM (active).

Take `C1=CCCC=CCCC=CCC1`: the compound was classed as inactive.

`Cn1c(=O)cc(Oc2ccc(F)cc2F)c2cnc(NCC(C)(C)O)nc21`: the result was inactive.

Take `CCCC(=O)OCC`: the result was inactive.

`C=CC(=C)CCC=C(C)C`: the call was inactive.

For `CCCCCCCCCCCCCCCO`, the call was inactive.

Consider `CC(=O)c1ccc2c(c1)[C@H](NC(=O)c1ccc(F)cc1)[C@@H](O)C(C)(C)O2`, for which the result was inactive.

Read-out in a further experiment: 3-Hydroxy-3-Methylglutaryl-CoA Synthase 2 (HMGCS2), HMGCS2 (gene 3158)
Kind of experiment: LTEA_HepaRG_HMGCS2: Life Technologies and Expression Analysis (LTEA) Assay for 3-Hydroxy-3-Methylglutaryl-CoA Synthase 2 (HMGCS2) using HepaRG (AID 2283504). Conditions: mRNA level, 48 h; actives raise or lower the signal. In outline: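 Readout is HMGCS2 transcript by qRT-PCR, housekeeping-normalised (ACTB/GAPDH/POLR2A) and fitted bidirectionally against 0.5% DMSO. Differentiated HepaRG cells received chemicals 48 h, duplicate wells, eight half-log concentrations topping at 100 uM.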
Consider `Cn1cnc([N+](=O)[O-])c1Sc1ncnc2nc[nH]c12`, for which the AC50 was 3.93 µM (active).

Regarding `Nc1nc2ncc(CNc3ccc(C(=O)N[C@@H](CCC(=O)O)C(=O)O)cc3)nc2c(=O)[nH]1`, the call was inactive.

As to `CC(C)=CCC/C(C)=C/CO`, the call was inactive.

In the case of `Cc1ccc(O)cc1`, the compound was called inactive.

As for `NC(=O)NO`, the compound was called inactive.

Regarding `CC(O)CN(CCN(CC(C)O)CC(C)O)CC(C)O` (configuration not stated), the call was inactive.

As to `O=C1CCC(N2C(=O)c3ccccc3C2=O)C(=O)N1` (configuration not stated), the compound was classed as inactive.

`O=C(O)c1cc(N=Nc2ccc(S(=O)(=O)Nc3ccccn3)cc2)ccc1O`: the result was inactive.

Read-out in another experiment: HGF (gene 3082)
Kind of experiment: LTEA_HepaRG_HGF: Life Technologies and Expression Analysis (LTEA) Assay for Hepatocyte Growth Facto (HGF) using HepaRG (AID 2283505). To be noted: mRNA level, 48 h; actives raise or lower the signal. In a few lines:
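HGF transcript was quantified by TaqMan qRT-PCR against three housekeeping genes after 48 h treatment of HepaRG cells. Exposure ran in duplicate over eight half-log steps topping at 100 uM in 0.5% DMSO vehicle.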
`Cn1cnc([N+](=O)[O-])c1Sc1ncnc2nc[nH]c12`: the outcome was inactive.

For the compound `COc1ccc2sc(C(=O)Nc3nnn[nH]3)c(OC(C)C)c2c1`, the result was inactive.

`CN(C)c1ccc(Cc2ccc(N(C)C)cc2)cc1`: the outcome was inactive.

As for `Nc1nc2ncc(CNc3ccc(C(=O)N[C@@H](CCC(=O)O)C(=O)O)cc3)nc2c(=O)[nH]1`, the call was inactive.

For `CC(C)=CCC/C(C)=C\CO`, the compound was classed as inactive.

As for `CCOCCOCCOCCO`, the call was inactive.

On to `CC/C(=C\C(=N/O)C(N)=O)C(C)[N+](=O)[O-]` (configuration not stated), for which the call was inactive.

For the compound `CCOC(=O)COc1ccc2c(c1)CC(NCC(O)c1cccc(Cl)c1)CC2` (configuration not stated), the outcome was inactive.

For `CC(C)=CCC/C(C)=C/CO`, the outcome was inactive.

On to `CC(C)(O)c1coc(S(=O)(=O)NC(=O)Nc2c3c(cc4c2CCC4)CCC3)c1`, for which the outcome was inactive.

Take `CC1=CC(=O)CC(C)(C)C1`: the result was inactive.

Regarding `CCCCCCc1ccc(O)cc1O`, the result was inactive.

For the compound `CC(C)CCO`, the result was inactive.

As for `CC[C@H](C)C(=O)O[C@H]1C[C@@H](C)C=C2C=C[C@H](C)[C@H](CC[C@@H]3C[C@@H](O)CC(=O)O3)[C@H]21`, the call was inactive.

Consider `CC1(C)C(=O)N(Br)C(=O)N1Br`, for which the compound was classed as inactive.

On to `CCCN(C1CCN(C(=O)C2CCNCC2)CC1)[C@@H]1CCc2ccc(OC)cc2C1`, for which the compound was called inactive.

Consider `CCOc1cccc(-n2cc(C(=O)N3CCN(c4cc(C(=O)O)c5ccccc5c4)CC3)nc2-c2ccc(C)cc2)c1`, for which the concentration at half-maximal activity (AC50) was 21.1 µM (active).

For the compound `Cc1ccc(O)cc1`, the compound was called inactive.

Regarding `CC[C@H]1OC(=O)[C@H](C)[C@@H](O[C@H]2C[C@@](C)(OC)[C@@H](O)[C@H](C)O2)[C@H](C)[C@@H](O[C@@H]2O[C@H](C)C[C@H](N(C)C)[C@H]2O)[C@](C)(O)C[C@@H](C)C(=O)[C@H](C)[C@@H](O)[C@]1(C)O`, the compound was called inactive.

In the case of `NC(=O)NO`, the compound was classed as inactive.

Regarding `C1=CCCC=CCCC=CCC1`, the outcome was inactive.

For `CC(O)CN(CCN(CC(C)O)CC(C)O)CC(C)O` (configuration not stated), the result was inactive.

For the compound `Cn1c(=O)cc(Oc2ccc(F)cc2F)c2cnc(NCC(C)(C)O)nc21`, the outcome was inactive.

With `CCCC(=O)OCC`, the compound was called inactive.

As for `C=CC(=C)CCC=C(C)C`, the call was inactive.

Consider `O=C1CCC(N2C(=O)c3ccccc3C2=O)C(=O)N1` (configuration not stated), for which the result was inactive.

As to `O=C(O)c1cc(N=Nc2ccc(S(=O)(=O)Nc3ccccn3)cc2)ccc1O`, the result was inactive.

With `CCCCCCCCCCCCCCCO`, the compound was classed as inactive.

`CC(=O)c1ccc2c(c1)[C@H](NC(=O)c1ccc(F)cc1)[C@@H](O)C(C)(C)O2`: the outcome was inactive.
